Experimental data taken from ChEMBL document CHEMBL3988442, “University of Dundee, Small-Polar-MMV Screening Library” (2021).

Target: AMP-activated protein kinase, AMPK (Homo sapiens) (UniProt P54646+O43741+P54619+Q9UGJ0+Q9Y478+Q13131+Q9UGI9)
Experiment: AMP-dependent Kinase enzyme assay. An in vitro enzyme assay that detects ADP turnover that is directly proportional to AMPK activity. This uses naive AMPK that is activated during the assay with MK-8722
Type: functional
Parameters: scale not given: direction of the effect not stated beside the values
Conditions: 30 µM

Row | SMILES | Percent Effect [%]
1 | O=C(CNC(=O)c1ccccc1I)NCc1ccccc1F | 4.78
2 | Cc1noc(CCNC(=O)C2CSCN2C(=O)C2CCCC2)n1 (stereo not given) | 3.34
3 | CC(C)c1noc(C(C)N2CCC(c3nc4ccccc4o3)CC2)n1 (stereo not given) | 0.506
4 | O=C(CN1CC(c2nc(-c3ccco3)no2)C1)NCCc1ccccc1 | -5
5 | Cc1cc(C(=O)N2CC[C@](C)(O)[C@H](C)C2)c(C)n1C | -6.41
6 | Cc1nc(NC2(CN3CCCCC3)CCCCC2)c2cnn(C)c2n1 | 5.76
7 | Cn1cc(S(=O)(=O)NCc2ccsc2)cn1 | -0.312
8 | CN(CCc1noc(C2CC2)n1)C(=O)C1(N2CCCC2)CCCC1 | -3.61
9 | COCCCNC(=O)Nc1c(C)cccc1C(C)C | 7.47
10 | Cc1noc(C)c1-c1n[nH]c2c1CN(S(=O)(=O)c1cccs1)CC2 | 2.21
11 | COC(=O)c1ccc2c(c1)CCCN2S(=O)(=O)c1cn(C)c(C)n1 | -5.88
12 | CCCn1nnnc1COC(=O)C1Cc2cc(Cl)ccc2O1 (stereo not given) | 6.63
13 | COC(=O)C1CCN(C(=O)Cn2ccc(-c3ccsc3)n2)CC1 | -3.29
14 | O=C(c1coc(COc2ccccc2F)n1)N1CCCO1 | 6.72
15 | CSc1ccc(OCCN2CCNC(=O)CC2)cc1 | 9.33
16 | COc1ccccc1CCN(C)C(C)c1nc(-c2cccnc2)no1 (stereo not given) | 1.66
17 | O=C1CCC2(CCNCC2)CN1Cc1nnc2ccccn12 | 8.07
18 | Cc1nn(C)c(C)c1C1COCCN1C(=O)CC(C)(C)C (stereo not given) | -3.31
19 | NC(=O)C1CCCN1Cc1nccn1CC(F)(F)F (stereo not given) | 1.35
20 | Cc1cnn(C2CN(CC(O)COc3ccc(C#N)cc3)C2)c1 (stereo not given) | -78.4

Row | SMILES | Percent Effect [%]
21 | CCOC(=O)c1ccc(S(=O)(=O)NCC(CC)N2CCCC2)cc1 (stereo not given) | -6.04
22 | Nc1nc2c(c(NCc3nccs3)n1)CCN(CC1CCCC1)CC2 | 1.23
23 | Cn1cnnc1C1CCCN(Cc2nc(Cc3ccccc3)no2)C1 (stereo not given) | 12.2
24 | COCCCS(=O)(=O)N1CCN(Cc2cccn2C)CC1 | 2.25
25 | COc1ccc(CN2CC[C@@]3(O)CCCC[C@H]3C2)cc1C(=O)O | -10
26 | O=C1CCC(C(=O)N2CCC(Cn3cc(C4CCCC4)nn3)CC2)=NN1 | -8.82
27 | CCc1c(C(=O)Nc2ccc(F)c(C(=O)NC)c2)cnn1CC(C)C | 11.4
28 | CN(C)CCN(Cc1ccc(F)cc1)C(=O)c1ccn(C)c(=O)c1 | 9.83
29 | COCCCNc1ncnc2c1CCN(C(=O)CC1C=CCC1)CC2 (stereo not given) | 11.8
30 | Cc1cc(C(=O)NC2CCN(c3nnc(C)c(C)c3C#N)CC2)no1 | -21.4
31 | Cc1nonc1CNC(=O)C(C)Oc1ccccc1F (stereo not given) | 5.55
32 | Cc1cc(C)cc(-n2ncc3c2CCCC3N)c1 (stereo not given) | 15.1
33 | CN(C)C(CNC(=O)CCNC(=O)OCC(F)(F)F)c1ccsc1 (stereo not given) | 3.22
34 | N#CC1COCCN1C(=O)c1ccc2[nH]ccc2c1 (stereo not given) | 7.92
35 | CN(C)c1ccc(C(=O)N(Cc2ccncc2)CC2CCCO2)nn1 (stereo not given) | -3.6
36 | CCc1oc(C(=O)N[C@@H]2c3ccccc3C[C@@H]2O)cc1CN1CCCC1 | 4.06
37 | Fc1ccccc1CN1CCC[C@@H](Cn2nnc(-c3cccs3)n2)C1 | 5.25
38 | CNc1nc(C(=O)N2CCCC(COc3ccc(F)cc3)C2)cs1 (stereo not given) | 63.7
39 | COC(=O)N1CCCCC1C(=O)N1CCCN(c2ccnc(C)c2)CC1 (stereo not given) | -3.17
40 | CCC(=O)N(c1ccc(C(=O)OC)cc1C)C(C)C | -4.13
